# Screening results (PubChem BioAssay)
# Shown are actives, neighbours in structure and some others; about 6.2% of the full set was active somewhere.
# HCMV antiviral: human cytomegalovirus inhibition; HFF cells, HCMV-luciferase reporter, 72 h; active compounds read low; activity change, negative = inhibition, % at 57.5 µM; 4.5% of 410,000 active; AID 1259415; in the data active = activity change below about -60%; inconclusive = no clear call, values can overlap the other calls; inactive = above about -39%
#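 Inhibition of viral replication was scored as loss of reporter luminescence in HFFs infected with HCMV-luciferase (MOI 1 PFU/cell) for 72 h; compounds tested at 2 doses, normalized to buffer and Salinomycin controls.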
# Marburg entry inh: Marburg virus entry inhibition; Marburg virus pseudotyped entry inhibition, cell reporter; Potency, µM (series often up to 37.8 µM), for the others: top-dose activity change, negative = inhibition, usual class: inhibitors; 1.8% of 300,000 active; calls by dose curve; tested in HEK293 cells; note: potency is the fitted concentration of half-maximal effect
# LASV entry inh: Lassa virus entry inhibition; Lassa virus pseudotype entry inhibition, cell reporter; Potency, µM (doses to about 37.9 µM), for the others: top-dose activity change, negative = inhibition, hits mostly inhibitors; 1.2% of 300,000 active; calls by dose curve; tested in HEK293 cells; note: potency is the fitted concentration of half-maximal effect; nearly all actives have a fitted effect of over 50% in size
# FMDV antiviral: antivirals against foot and mouth disease virus; FMDV antiviral cell-based qHTS; Potency, µM (titrated, usually from 57.9 µM), for the others: at the highest dose activity change, negative = inhibition, hits mostly inhibitors; AID 1159524; 1.2% of 410,000 active; calls by dose curve; tested in HEK293T cells; note: read-out not given here; potency is the fitted concentration of half-maximal effect; nearly all actives have a fitted effect of over 45% in size
# * marks the source's active call; other numbers are inactive results; ? = inconclusive; / = no result shown; ! = not active in a repeat; [ ] = dose if it differs, or a comment. % is set by controls: 0 for no effect and ±100 for the full control effect.
SMILES,HCMV antiviral,Marburg entry inh,LASV entry inh,FMDV antiviral
O=C(NC1CCCCC1)C(c1ccccc1F)N(C(=O)c1csnn1)C1CCCC1 (stereo not given),-60*,?,-4%[46.1 µM],-3%
N#Cc1cc2c(nc1SCC(N)=O)CCCCC2,49,-6%,-25%,34%
CC1C(=O)N(Cc2ccccc2F)c2ccccc2N1C(=O)c1c(F)cccc1F (stereo not given),?,/,/,35µM*
COc1ccccc1N(CC(=O)Nc1ccccc1C(F)(F)F)S(=O)(=O)c1ccc(C)cc1,-13,?,-20%[46.1 µM],-13%
COc1ccc(/C=C/C(=O)NCCN2CCOCC2)cc1OC,0,12%,3%,2%
CCOCCCn1c(=N)c(C(=O)NCc2cccnc2)cc2c(=O)n3cc(C)ccc3nc21,-67*,5%[46.1 µM],-3%[46.1 µM],-14%
COc1ccc(Cl)cc1NC(=O)Cn1c(=O)n(CCC(=O)NCc2ccc3c(c2)OCO3)c(=O)c2ccccc21,-64*,-20%[46.1 µM],-1%[46.1 µM],18%
CC(C)(C)C(=O)NC(=S)Nc1cc(C(F)(F)F)ccc1N1CCOCC1,-17,-19%,?,-12%
CC1=NN(c2ccccc2)C(=O)/C1=C/C=C/c1ccc(N(C)C)cc1,7,/,/,?
CC1CCCN(CCCNC(=O)c2cc3c(Cl)nc4ccccc4c3s2)C1 (stereo not given),-91*!,2.8µM*,?,-24%
Cc1ccc(-c2c[n+](CC(=O)Nc3c(C)cccc3C)c3n2CCC3)cc1,-68*,/,/,-18%
O=C(Nc1cccnc1)c1cc2c(s1)-c1ccccc1OC2,-62*,/,/,5%
COc1cccc(C(=O)/C=C2\Sc3ccccc3N2C)c1,-2,?,?,-7%
NCCNC(=O)c1c(O)c2cccc3c2n(c1=O)CCC3,13,10µM*,8%,-25%
O=C(Nc1cccc(Cl)c1Cl)C1CC(=O)N(c2ccc(Br)cc2)C1 (stereo not given),-92*,?,-5%,?
CC(=O)Nc1ccc(C=NNc2nnc(NN=Cc3ccc(NC(C)=O)cc3)c3ccccc23)cc1,-6,?,1.6µM*,-9%
Cc1cc(C)c(NC(=O)CN2C(=O)C3(SCC(=O)N3c3ccc(F)cc3)c3ccccc32)c(C)c1 (stereo not given),-18,/,-16%[46.1 µM],-23%
CN(CC(O)COc1ccccc1F)C1CCCCC1 (stereo not given),11,?,5%[46.1 µM],-3%
O=C(CCl)NNC(=O)c1c(O)c2ccccc2[nH]c1=O,0,-5%[46.1 µM],4%,?
CCOC(=O)[C@]12CCCC=C1N(Cc1ccc(Cl)cc1Cl)C(=O)[C@H](CC(=O)NCc1ccc(OC)c(OC)c1)C2,-71*,/,/,?
CCOC(=O)Cc1ccc(NC(=O)c2cccc([N+](=O)[O-])c2)cc1,-60*,/,/,29%
CCOC(=O)N1CCN(c2cc(N3CCOCC3)c(F)cc2[N+](=O)[O-])CC1,6,-7%,7.9µM*,0%
CC1(C)CC(=O)C2=C(C1)N=C1c3ccccc3C(=O)C1C2c1ccc(Cl)cc1 (stereo not given),-71*,?,?,?
CC(C)Cn1c(SCC#N)nc2ccccc2c1=O,-101*,-20%,1%,0%
CCCCc1c(-c2ccccc2OC)ncn1CCc1ccccc1OC,-68*,/,/,22µM*
SMILES,HCMV antiviral,Marburg entry inh,LASV entry inh,FMDV antiviral
COC1C(OC(=O)c2ccc(C)[nH]2)C(O)C(Oc2ccc3c(O)c(NC(=O)c4ccc(O)c(CC=C(C)C)c4)c(=O)oc3c2Cl)OC1(C)C (stereo not given),-19,/,/,40µM*
CCCCN1C(C(=O)c2ccccc2)=C(OC(C)=O)c2ccccc2S1(=O)=O,-108*,?,?,?
Cc1[nH]c2ccccc2c1C(O)CN1CCN(c2cccc(C(F)(F)F)c2)CC1 (stereo not given),-25,?,?,?
Cc1nn(Cc2ccccc2)c(C)c1C(=O)OCC(=O)c1cc(C)n(C2CC2)c1C,?,-29%,15µM*,-40%
Oc1ccc(C(=S)N2CCCCC2)cc1,-32,5%,-13%,-8%
O=C(Nc1ccccc1)Nc1nnc(/C=C/c2ccccc2Cl)s1,-12,?,-2%,-7%
CCCCN(C)CCCNC(=O)c1cc(Nc2ccc(OC)c(OC)c2)nc2ccccc12,68,/,/,?
